Rab9 promoter act – qHTS Assay for Rab9 Promoter Activators. Potency, µM (doses to about 9.22 µM), hits mostly activators. hit rate 2.8% among 320,000. AID 485297, 2010. Huh7 Rab9 promoter-luciferase reporter, luminescence, 24 h; note: nearly all actives have a fitted effect of over 60% in size
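Luminescence read-out: Huh7 cells stably expressing Rab9-luciferase, treated 24 h with compound at 37 °C, then lysed with luciferase reagent for 10 min at ambient before reading.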
ELG1 DNA repair – qHTS screen for small molecules that inhibit ELG1-dependent DNA repair in human embryonic kidney (HEK293T) cells expressing luciferase-tagged ELG1; Potency, µM (highest dose often 46.1 µM), hits mostly inhibitors; HEK293T ELG1-luciferase reporter, luminescence, 16 h; DNA damage induced by 5-fluorouridine; hit rate 2.3% among 330,000; note: nearly all actives have a fitted effect of over 55% in size
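DMSO vehicle served as the neutral condition. Each well held 2,000 cells given 5-fluorouridine plus compound; after 16 hr at 37 °C/5% CO2, ONE-Glo was added and luciferase measured 30 min later.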
FLuc modulator – qHTS profiling assay for firefly luciferase inhibitor/activator using purifed enzyme and Km concentrations of substrates (counterscreen for miR-21 project) | AID 588342, 2011 | Luciferin 4-monooxygenase (Photinus pyralis), P08659 | Potency, µM (highest dose often 57.5 µM), usual class: inhibitors | hit rate 6.9% among 360,000 | purified FLuc, Km substrates, luminescence inhibition; note: nearly all actives have a fitted effect of over 55% in size
Target sequence (P08659 whole entry, looked up): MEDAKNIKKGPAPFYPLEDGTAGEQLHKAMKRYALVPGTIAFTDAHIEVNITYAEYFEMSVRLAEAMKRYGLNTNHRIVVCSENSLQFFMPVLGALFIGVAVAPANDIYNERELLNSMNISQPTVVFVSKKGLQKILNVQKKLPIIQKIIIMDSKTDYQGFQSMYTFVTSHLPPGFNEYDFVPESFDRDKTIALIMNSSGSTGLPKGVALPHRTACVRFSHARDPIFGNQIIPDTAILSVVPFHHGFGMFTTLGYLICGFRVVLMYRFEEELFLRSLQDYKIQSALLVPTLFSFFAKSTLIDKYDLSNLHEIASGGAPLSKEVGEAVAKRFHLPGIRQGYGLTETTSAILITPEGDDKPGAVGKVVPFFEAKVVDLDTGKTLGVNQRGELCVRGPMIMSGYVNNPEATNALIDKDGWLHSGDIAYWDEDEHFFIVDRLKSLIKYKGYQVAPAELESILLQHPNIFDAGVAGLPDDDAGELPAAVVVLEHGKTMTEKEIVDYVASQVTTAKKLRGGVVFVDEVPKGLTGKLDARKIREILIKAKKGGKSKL
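Purified P. pyralis luciferase (10nM final) with 10uM D-luciferin and 10uM ATP (Km levels) in 50mM Tris acetate pH 7.5, 10mM Mg acetate, 0.01% Tween-20, 0.05% BSA; qHTS 6-point titration, ~60 µM downward; luminescence read.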
SMN2 splice up – qHTS Assay for Enhancers of SMN2 Splice Variant Expression; HEK293 SMN2-luciferase splicing reporter, luminescence, 30-36 h; Potency, µM (titrated, usually from 46.1 µM), most hits filed as activators; hit rate 2.8% among 210,000; AID 1458, 2008; note: nearly all actives have a fitted effect of over 55% in size
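HEK293 cells carry an SMN2 […]–luciferase reporter in which exon 7 inclusion puts luciferase in frame. Cells were plated 10-12 h before compound addition, then incubated 30-36 h at 37C. ONE-Glo luminescence was read; sodium butyrate at 4.5 mM final served as control.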
ELG1 genotox – qHTS screen for small molecules that induce genotoxicity in human embryonic kidney (HEK293T) cells expressing luciferase-tagged ELG1. HEK293T ELG1-luciferase reporter, luminescence, 16 h. Potency, µM (titrated, usually from 46 µM), hits mostly activators. hit rate 1.3% among 330,000. AID 504466, 2011; note: nearly all actives have a fitted effect of over 60% in size
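HEK293T cells expressing luciferase-tagged ELG1 were treated with compound or DMSO for 16 hr at 37°C. Luciferase activity was then read after 30 min with ONE-Glo at room temperature; rising signal flags genetic stress.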
NPC1 promoter act – qHTS Assay for NPC1 Promoter Activators. Huh7 NPC1 promoter luciferase reporter, 24 h. Potency, µM (series often up to 9.22 µM), actives largely listed as activators. hit rate 2.4% among 320,000. AID 485313, 2010; note: nearly all actives have a fitted effect of over 60% in size
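NPC1 promoter–luciferase Huh7 cells; 24 h compound; luminescence.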
Numbers stand for hits; [ ] = another dose, or the depositor's remark. Compounds with a hit are over-represented: about 9.4% of the library has one in this group of screens. Calls come from the whole dose curve; as a rule, active = well fitted curve in the direction sought with a large enough effect; inconclusive = small, poorly fitted or top-dose-only effect, or another doubt; inactive = no such curve, though single readings can be large; an effect the other way counts as inactive or inconclusive.

How did COc1ccc(C2=NN(C(C#N)c3ccc(OC)cc3)C(c3ccccc3)C2)cc1 (stereo not given) do in these assays?
Rab9 promoter act: inconclusive; ELG1 DNA repair: inconclusive; FLuc modulator: 24µM; SMN2 splice up: inconclusive; ELG1 genotox: inconclusive; NPC1 promoter act: inconclusive

How did COc1ccc(CNc2nc(-c3ccc(OC)cc3)cc(C(F)(F)F)n2)cc1 do in these assays?
FLuc modulator: inactive; SMN2 splice up: inactive

What do the screens show for `Cc1ccc(NC(=O)CSc2nccn2C2CCCC2)cc1`?
FLuc modulator: inactive

How did Cc1noc(C)c1C(=O)Nc1nc(-c2cccs2)cs1 do in these assays?
Rab9 promoter act: inconclusive; ELG1 DNA repair: inconclusive; FLuc modulator: inconclusive; ELG1 genotox: inactive; NPC1 promoter act: inconclusive

How did CCOC(=O)N1CCC(N2Cc3cccc(C(=O)NCc4ccc5c(c4)OCO5)c3C2=O)CC1 do in these assays?
Rab9 promoter act: inactive; ELG1 DNA repair: 23µM; FLuc modulator: inactive; ELG1 genotox: inactive; NPC1 promoter act: inactive

Results for CCOc1ccc2nc(N3C(=O)/C(=C/c4ccc(Cl)cc4)NC3=S)sc2c1 ?
Rab9 promoter act: inactive; ELG1 DNA repair: inactive; FLuc modulator: 9.5µM; SMN2 splice up: inactive; ELG1 genotox: inactive; NPC1 promoter act: inactive

What do the screens show for `CCOC(=O)CCc1c(C)c2ccc(OCc3cc([N+](=O)[O-])ccc3OC)c(C)c2oc1=O`?
Rab9 promoter act: inactive; ELG1 DNA repair: inactive; FLuc modulator: inactive; SMN2 splice up: inactive; ELG1 genotox: inconclusive; NPC1 promoter act: inactive

How did Cc1ccn2cc(-c3cccc(NC(=O)CCC(=O)O)c3)nc2c1 do in these assays?
Rab9 promoter act: inactive; ELG1 DNA repair: inconclusive; FLuc modulator: 0.85µM; ELG1 genotox: inactive; NPC1 promoter act: inactive

Results for O=C(NCc1ccccc1F)c1ccc2ccccc2n1 ?
Rab9 promoter act: inactive; ELG1 DNA repair: inactive; FLuc modulator: inactive; ELG1 genotox: inactive; NPC1 promoter act: inactive

How did CCOc1ccccc1NC(=O)N1CCC2(CC1)Oc1ccccc1C(=O)N2Cc1ccccc1F do in these assays?
FLuc modulator: inactive; SMN2 splice up: inactive

How did O=C(CC1N=C2c3ccccc3N=C(SCc3cccc(Cl)c3)N2C1=O)NC1CCCCC1 (stereo not given) do in these assays?
FLuc modulator: inactive

How did CCCCOc1ccc(C(=O)N=c2sccn2C)cc1OC do in these assays?
Rab9 promoter act: 2.8µM; ELG1 DNA repair: inconclusive; FLuc modulator: 12µM; ELG1 genotox: inconclusive; NPC1 promoter act: 3.5µM

What do the screens show for `COC(=O)c1sccc1NC(=O)Nc1ccc(C)cc1`?
Rab9 promoter act: inactive; ELG1 DNA repair: inconclusive; FLuc modulator: 1.7µM; ELG1 genotox: inconclusive; NPC1 promoter act: inactive

What do the screens show for `COc1cc(C(=O)Nc2ccc3nc(N4CCN(C)CC4)cc(C)c3c2)cc(OC)c1OC`?
Rab9 promoter act: inactive; ELG1 DNA repair: inconclusive; FLuc modulator: 23.9µM; ELG1 genotox: inactive; NPC1 promoter act: inactive

Results for Cc1ccccc1Cn1c(=O)n(CCCCC(=O)NCc2ccccc2Cl)c(=O)c2ccccc21 ?
FLuc modulator: inactive; SMN2 splice up: inactive

Results for Cc1ccc(/C(N)=N/OC(=O)c2ccc(C)cc2Cl)cc1 ?
Rab9 promoter act: 0.708µM; ELG1 DNA repair: inconclusive; FLuc modulator: 0.849µM; SMN2 splice up: inconclusive; ELG1 genotox: inconclusive; NPC1 promoter act: 1.12µM

How did Cc1ccc(/C=N\NC(=O)c2ccc3c(c2)OCO3)o1 do in these assays?
Rab9 promoter act: inconclusive; ELG1 DNA repair: inactive; FLuc modulator: 24µM; ELG1 genotox: inconclusive; NPC1 promoter act: inconclusive

How did CC(C)Oc1ccc(C(=O)N/N=C/c2ccc(-c3ccc(S(=O)(=O)Nc4ncccn4)cc3)o2)cc1 do in these assays?
Rab9 promoter act: inactive; ELG1 DNA repair: inactive; FLuc modulator: 27µM; SMN2 splice up: inactive; ELG1 genotox: inactive; NPC1 promoter act: inactive

Results for COc1ccc(C2(CNC(=O)c3ccc(OC)c([N+](=O)[O-])c3)CCCCC2)cc1OC ?
Rab9 promoter act: inactive; ELG1 DNA repair: 15µM; FLuc modulator: inactive; SMN2 splice up: inactive; ELG1 genotox: inactive; NPC1 promoter act: inactive

How did Cc1cc(C(=O)Cn2nc(C(=O)O)c3ccccc3c2=O)c(C)n1-c1cccc(C(F)(F)F)c1 do in these assays?
Rab9 promoter act: inactive; ELG1 DNA repair: inactive; FLuc modulator: inactive; ELG1 genotox: inactive; NPC1 promoter act: inactive

What do the screens show for `C[N+]1(CCC(=O)c2ccco2)CC2CCC(CC2)C1` (stereo not given)?
SMN2 splice up: inactive[9.22 µM]

What do the screens show for `Cc1ccc(-c2cn(-c3ccc(OC(F)F)cc3)c3[n+]2CCCCC3)cc1`?
Rab9 promoter act: inactive; ELG1 DNA repair: 9.2µM; FLuc modulator: inactive; ELG1 genotox: inactive; NPC1 promoter act: inactive

How did CCCCCCCCCC(=O)N/N=C/c1ccc(C)s1 do in these assays?
Rab9 promoter act: inactive; ELG1 DNA repair: inconclusive; FLuc modulator: inactive; ELG1 genotox: inconclusive; NPC1 promoter act: inactive

Results for Cc1ccsc1/C=N/NC(=O)c1cccs1 ?
Rab9 promoter act: inconclusive; ELG1 DNA repair: inconclusive; FLuc modulator: 10.7µM; ELG1 genotox: inconclusive; NPC1 promoter act: inconclusive

What do the screens show for `CCC(=O)N1CCc2cc(S(=O)(=O)NC(Cc3ccccc3)C(=O)Nc3ccc(Cl)cc3)ccc21` (stereo not given)?
FLuc modulator: inactive; SMN2 splice up: inactive

What do the screens show for `Cc1ccc(OCCN2C(=O)c3ccccc3C2=O)c([N+](=O)[O-])c1`?
Rab9 promoter act: inactive; ELG1 DNA repair: inconclusive; FLuc modulator: 21µM; SMN2 splice up: inactive; ELG1 genotox: inactive; NPC1 promoter act: inactive

How did COc1ccc(Cl)cc1NC(=O)NCc1cccnc1 do in these assays?
Rab9 promoter act: inactive; ELG1 DNA repair: inactive; FLuc modulator: 15µM; ELG1 genotox: inactive; NPC1 promoter act: inactive

What do the screens show for `COc1ccc(-c2nnc3n(CCc4ccccc4)c(=O)c4ccccc4n23)c(OC)c1`?
Rab9 promoter act: inactive; ELG1 DNA repair: 8.2µM; FLuc modulator: inactive; ELG1 genotox: inactive; NPC1 promoter act: inactive

Compound activity (PubChem)
